# Laboratory results from the supplement of paper PMC8728848.
# Only a selection was taken, and the strongest signals are over-represented in it overall.
# B1: OS9 (Arabidopsis thaliana) (protein)
# chain: MRGSHHHHHHGMASMTGGQQMGRDLYDDDDKSRLQIFPAHLVGTFSRNNREPKYKIEFLPEDSPFHPGDNLESMVMLDKHGNRFLCYLPKEEKATSGWTSSQQNISTVMMETQQLVKLKTPDELLQPLSEKCLFRQEGWWSYEFCHQKYVRQLHVEDENKIVQEFFLGTFDPEATAAFNQTVSDASTDASQRYHSHVYTNGTTCDLTGSPREVEVRFVCAETRAMVTSITELSTCKYALTVQCPTLCKHPLFQLEKPVSHTIHCNAIPVEEDATRNKEEQAVDESPKMIADS
# Experiments:
# Experiment in all cases: glycan array binding signal (z-score within array); higher = stronger binding
# Conditions in all cases: glycan notation: IUPAC condensed, linker removed
# Fuc(a1-2)Gal(b1-3)GlcNAc = biological target: Fuc(a1-2)Gal(b1-3)GlcNAc
# Outline: (§1)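 Glycan array binding is given as a within-array Z-score, which can be read as non-binding when negative. The arrays, 3228 of them, came from the Consortium for Functional Glycomics database and were retained only where the protein sequence was available. Z-scores were averaged across arrays of the same protein sequence at different concentrations or buffers and across linkers.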
# [1] = biological target: Fuc(a1-2)Gal(b1-3)GlcNAc(b1-3)[Gal(b1-4)GlcNAc(b1-6)]Gal(b1-4)Glc
# Outline: as §1
# [2] = biological target: Fuc(a1-2)Gal(b1-4)[Fuc(a1-3)]GlcNAc(b1-2)Man(a1-3)[Fuc(a1-2)Gal(b1-4)[Fuc(a1-3)]GlcNAc(b1-2)Man(a1-6)]Man(b1-4)GlcNAc(b1-4)[Fuc(a1-6)]GlcNAc
# Outline: as §1
# [3] = biological target: Fuc(a1-2)Gal(b1-4)[Fuc(a1-3)]GlcNAc(b1-3)Gal(b1-4)[Fuc(a1-3)]GlcNAc(b1-3)Gal(b1-4)[Fuc(a1-3)]GlcNAc
# Outline: as §1
# [4] = biological target: Fuc(a1-2)[Gal(a1-3)]Gal(b1-4)GlcNAc(b1-2)Man(a1-3)[Fuc(a1-2)[Gal(a1-3)]Gal(b1-4)GlcNAc(b1-2)Man(a1-6)]Man(b1-4)GlcNAc(b1-4)GlcNAc
# Outline: as §1
# [5] = biological target: Fuc(a1-2)[Gal(a1-3)]Gal(b1-4)GlcNAc(b1-6)GalNAc
# Outline: as §1
# [6] = biological target: Fuc(a1-2)[GalNAc(a1-3)]Gal(b1-4)GlcNAc
# Outline: as §1
# [7] = biological target: Fuc(a1-3)[Gal(b1-4)]GlcNAc(b1-3)Gal(b1-4)[Fuc(a1-3)]GlcNAc(b1-3)Gal(b1-4)[Fuc(a1-3)]GlcNAc
# Outline: as §1
# [8] = biological target: Fuc(a1-3)[Gal(b1-4)]GlcNAc6S
# Outline: as §1
# [9] = biological target: Fuc(a1-3)[Gal3S(b1-4)]GlcNAc
# Outline: as §1
# [10] = biological target: Fuc(a1-3)[Gal3S(b1-4)]GlcNAc6S
# Outline: as §1
# [11] = biological target: Fuc(a1-3)[GalNAc(b1-4)]GlcNAc
# Outline: as §1
# Gal(a1-3)Gal(b1-4)GlcNAc = biological target: Gal(a1-3)Gal(b1-4)GlcNAc
# Outline: as §1
# [12] = biological target: Gal(a1-3)Gal(b1-4)GlcNAc(b1-6)GalNAc
# Outline: as §1
# Gal(a1-4)Gal(b1-4)Glc = biological target: Gal(a1-4)Gal(b1-4)Glc
# Outline: as §1
# Gal(b1-3)GalNAc = biological target: Gal(b1-3)GalNAc
# Outline: as §1
# Gal(b1-3)GalNAc(b1-3)Gal = biological target: Gal(b1-3)GalNAc(b1-3)Gal
# Outline: as §1
# [13] = biological target: Gal(b1-3)GlcNAc(a1-3)Gal(b1-4)GlcNAc
# Outline: as §1
# [14] = biological target: Gal(b1-3)GlcNAc(b1-2)Man(a1-3)[Gal(b1-3)GlcNAc(b1-2)Man(a1-6)]Man(b1-4)GlcNAc(b1-4)[Fuc(a1-6)]GlcNAc
# Outline: as §1
# [15] = biological target: Gal(b1-3)GlcNAc(b1-3)Gal(b1-4)GlcNAc(b1-3)Gal(b1-4)GlcNAc(b1-2)[Gal(b1-3)GlcNAc(b1-3)Gal(b1-4)GlcNAc(b1-3)Gal(b1-4)GlcNAc(b1-6)]Man(a1-6)[Gal(b1-3)GlcNAc(b1-3)Gal(b1-4)GlcNAc(b1-3)Gal(b1-4)GlcNAc(b1-2)Man(a1-3)]Man(b1-4)GlcNAc(b1-4)[Fuc(a1-6)]GlcNAc
# Outline: as §1
# [16] = biological target: Gal(b1-3)GlcNAc(b1-6)[Gal(b1-3)]GalNAc
# Outline: as §1
# [17] = biological target: Gal(b1-3)[Fuc(a1-4)]GlcNAc(b1-2)Man(a1-3)[Gal(b1-3)[Fuc(a1-4)]GlcNAc(b1-2)Man(a1-6)]Man(b1-4)GlcNAc(b1-4)[Fuc(a1-6)]GlcNAc
# Outline: as §1
# [18] = biological target: Gal(b1-4)GlcNAc(b1-2)[Gal(b1-4)GlcNAc(b1-6)]Man(a1-6)[GlcNAc(b1-4)][Gal(b1-4)GlcNAc(b1-2)Man(a1-3)]Man(b1-4)GlcNAc(b1-4)GlcNAc
# Outline: as §1
# [19] = biological target: Gal(b1-4)GlcNAc(b1-3)Gal(b1-4)GlcNAc(b1-3)Gal(b1-4)GlcNAc(b1-3)Gal(b1-4)GlcNAc(b1-3)Gal(b1-4)GlcNAc(b1-3)Gal(b1-4)GlcNAc(b1-2)Man(a1-3)[Gal(b1-4)GlcNAc(b1-3)Gal(b1-4)GlcNAc(b1-3)Gal(b1-4)GlcNAc(b1-3)Gal(b1-4)GlcNAc(b1-3)Gal(b1-4)GlcNAc(b1-3)Gal(b1-4)GlcNAc(b1-2)Man(a1-6)]Man(b1-4)GlcNAc(b1-4)GlcNAc
# Outline: as §1
# [20] = biological target: Gal(b1-4)GlcNAc(b1-3)[Gal(b1-4)GlcNAc(b1-6)]Gal(b1-4)GlcNAc
# Outline: as §1
# Gal3S(b1-4)Glc6S = biological target: Gal3S(b1-4)Glc6S
# Outline: as §1
# GalNAc(a1-3)Gal = biological target: GalNAc(a1-3)Gal
# Outline: as §1
# GalNAc(b1-3)GalNAc = biological target: GalNAc(b1-3)GalNAc
# Outline: as §1
# GalNAc(b1-4)Gal(b1-4)Glc = biological target: GalNAc(b1-4)Gal(b1-4)Glc
# Outline: as §1
# [21] = biological target: GalNAc(b1-4)GlcNAc(b1-2)Man
# Outline: as §1
# Glc(a1-4)Glc = biological target: Glc(a1-4)Glc
# Outline: as §1
# Glc(a1-6)Glc(a1-6)Glc = biological target: Glc(a1-6)Glc(a1-6)Glc
# Outline: as §1
# [22] = biological target: GlcNAc(b1-2)[GlcNAc(b1-4)]Man(a1-3)[GlcNAc(b1-4)][GlcNAc(b1-2)[GlcNAc(b1-6)]Man(a1-6)]Man(b1-4)GlcNAc(b1-4)GlcNAc
# Outline: as §1
# [23] = biological target: GlcNAc(b1-3)Gal(b1-4)GlcNAc(b1-3)Gal(b1-4)GlcNAc(b1-2)Man(a1-3)[GlcNAc(b1-3)Gal(b1-4)GlcNAc(b1-3)Gal(b1-4)GlcNAc(b1-2)Man(a1-6)]Man(b1-4)GlcNAc(b1-4)[Fuc(a1-6)]GlcNAc
# Outline: as §1
# [24] = biological target: GlcNAc(b1-3)Gal(b1-4)GlcNAc(b1-6)[Gal(b1-3)]GalNAc
# Outline: as §1
# GlcNAc(b1-3)Man = biological target: GlcNAc(b1-3)Man
# Outline: as §1
# [25] = biological target: GlcNAc(b1-4)[GlcNAc(b1-6)]GalNAc
# Outline: as §1
# Kdn(a2-3)Gal(b1-4)Glc = biological target: Kdn(a2-3)Gal(b1-4)Glc
# Outline: as §1
# [26] = biological target: Man(a1-2)Man(a1-3)[Man(a1-2)Man(a1-6)]Man
# Outline: as §1
# Man(a1-3)[Man(a1-6)]Man = biological target: Man(a1-3)[Man(a1-6)]Man
# Outline: as §1
# [27] = biological target: Neu5Ac(a2-3)Gal(b1-3)GlcNAc(b1-3)GalNAc
# Outline: as §1
# [28] = biological target: Neu5Ac(a2-6)Gal(b1-4)GlcNAc(b1-2)Man(a1-3)Man(b1-4)GlcNAc(b1-4)GlcNAc
# Outline: as §1
# [29] = biological target: Neu5Ac(a2-6)Gal(b1-4)GlcNAc(b1-2)Man(a1-3)[Neu5Ac(a2-6)Gal(b1-4)GlcNAc(b1-2)Man(a1-6)]Man(b1-4)GlcNAc(b1-4)GlcNAc
# Outline: as §1
# [30] = biological target: Neu5Ac(a2-8)Neu5Ac(a2-3)Gal(b1-3)GalNAc(b1-4)[Neu5Ac(a2-8)Neu5Ac(a2-3)]Gal(b1-4)Glc
# Outline: as §1
# [31] = biological target: Neu5Ac(a2-8)Neu5Ac(a2-3)[Gal(b1-3)GalNAc(b1-4)]Gal(b1-4)Glc
# Outline: as §1
# Neu5Gc(a2-3)Gal(b1-4)Glc = biological target: Neu5Gc(a2-3)Gal(b1-4)Glc
# Outline: as §1
binder,measurement,setting,value
B1,glycan array binding signal (z-score),Fuc(a1-2)Gal(b1-3)GlcNAc,-0.466
same,glycan array binding signal (z-score),[1],2.66
same,glycan array binding signal (z-score),[2],-0.608
same,glycan array binding signal (z-score),[3],4.22
same,glycan array binding signal (z-score),[4],3.36
same,glycan array binding signal (z-score),[5],0.051
same,glycan array binding signal (z-score),[6],-0.828
same,glycan array binding signal (z-score),[7],-0.881
same,glycan array binding signal (z-score),[8],3.45
same,glycan array binding signal (z-score),[9],1.51
same,glycan array binding signal (z-score),[10],-0.706
same,glycan array binding signal (z-score),[11],0.056
same,glycan array binding signal (z-score),Gal(a1-3)Gal(b1-4)GlcNAc,-0.724
same,glycan array binding signal (z-score),[12],0.243
same,glycan array binding signal (z-score),Gal(a1-4)Gal(b1-4)Glc,2.7
same,glycan array binding signal (z-score),Gal(b1-3)GalNAc,-0.097
same,glycan array binding signal (z-score),Gal(b1-3)GalNAc(b1-3)Gal,3.02
same,glycan array binding signal (z-score),[13],-1.06
same,glycan array binding signal (z-score),[14],-0.157
same,glycan array binding signal (z-score),[15],2.88
same,glycan array binding signal (z-score),[16],0.651
same,glycan array binding signal (z-score),[17],7.5
same,glycan array binding signal (z-score),[18],-0.016
same,glycan array binding signal (z-score),[19],0.798
same,glycan array binding signal (z-score),[20],1.43
same,glycan array binding signal (z-score),Gal3S(b1-4)Glc6S,0.366
same,glycan array binding signal (z-score),GalNAc(a1-3)Gal,-0.979
same,glycan array binding signal (z-score),GalNAc(b1-3)GalNAc,0.839
same,glycan array binding signal (z-score),GalNAc(b1-4)Gal(b1-4)Glc,2.57
same,glycan array binding signal (z-score),[21],3.58
same,glycan array binding signal (z-score),Glc(a1-4)Glc,1.98
same,glycan array binding signal (z-score),Glc(a1-6)Glc(a1-6)Glc,-0.542
same,glycan array binding signal (z-score),[22],0.258
same,glycan array binding signal (z-score),[23],-0.144
same,glycan array binding signal (z-score),[24],0.094
same,glycan array binding signal (z-score),GlcNAc(b1-3)Man,0.127
same,glycan array binding signal (z-score),[25],-0.3
same,glycan array binding signal (z-score),Kdn(a2-3)Gal(b1-4)Glc,0.473
same,glycan array binding signal (z-score),[26],0.462
same,glycan array binding signal (z-score),Man(a1-3)[Man(a1-6)]Man,-0.078
same,glycan array binding signal (z-score),[27],0.474
same,glycan array binding signal (z-score),[28],6.74
same,glycan array binding signal (z-score),[29],-0.5
same,glycan array binding signal (z-score),[30],-0.384
same,glycan array binding signal (z-score),[31],1.47
same,glycan array binding signal (z-score),Neu5Gc(a2-3)Gal(b1-4)Glc,-1.01
